Bioassay records from PubChem.
Most compounds without a hit are left out; they make up all but 2.7% or so of the library.
HIF-2a inh = HIF-2a reporter inhibitors, primary screen, luminescence, 786-0 RCC cells; 360,000 compounds, 0.72% hits; 786-0 RCC cells HIF-2a reporter, luciferase luminescence, overnight; AID 624352, 2012; inhibition, % at 18.8 µM;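 active = inhibition of the luminescence signal of 40% or more relative to plate controls, in a single-dose primary screen at 18.75 µM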
Peg3 prom inh = Peg3 promoter-driven luciferase inhibitors, primary screen, cell-based, HeLa, luciferase luminescence; HeLa PEG-Prom luciferase reporter, overnight; inhibition, % at 20 µM; 360,000 compounds, 1.7% hits;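 active = inhibition of at least 50% at 20 µM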
Shn3 3UTR inh = reduction of Shn3 3'UTR firefly luciferase signal, primary screen, Schnurri-3 inhibitor project, cell-based, Clone20 osteoblasts, set 2. inhibition, % at 12.5 µM. 360,000 compounds, 0.52% hits. AID 588674, 2011. Clone20 osteoblast Shn3 3'UTR firefly luciferase, 24 h;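 active = mean inhibition of at least 75% with every replicate also reaching 75%; inconclusive = mean inhibition at least 75% but some replicate below; inactive = mean inhibition below 75%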;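 note: 0% = median of neutral control wells and 100% = pilot-screen positive control compound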
CF NFkB inh = inhibitors of PAF-induced NF-kB signaling, primary screen, cell-based, GFP fluorescence, uHTS; KKLEB NF-kB-GFP reporter, GFP fluorescence overnight; AID 588850, 2011; inhibition, % at 5 µM; 360,000 compounds, 0.86% hits;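 active = at least 50% inhibition at 5 µM, scaled per plate between neutral and stimulator controls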;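 note: PAF is a Pseudomonas aeruginosa culture filtrate used as stimulus; plate controls were PAF-stimulated DMSO wells for no effect and unstimulated DMSO wells for full effect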
TRPM1 prom inh = inhibitors of MITF-dependent TRPM1 promoter reporter, primary screen, cell-based, SK-MEL-5, single point, luciferase; 330,000 compounds, 0.83% hits; SK-MEL-5 TRPM1 promoter luciferase, 24 h; inhibition, % at 12.5 µM; AID 488899, 2010;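 active = mean inhibition across replicates of 60% or more, whatever share of single replicates reaches that level; inconclusive = some that reach 60%, reason not given; inactive = mean inhibition across replicates below 60%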
KKLEB tox = cytotoxicity in KKLEB CF airway cells, primary screen, cytotoxicity control for CF NF-kB inhibitor project, cell-based, uHTS, fluorescence assay plates; KKLEB CF airway cells viability, ATPlite luminescence, overnight; active compounds read low; cells stimulated with P. aeruginosa culture filtrate; activity change (cytotoxicity), % at 5 µM; 360,000 compounds, 0.36% hits;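 active = corrected activity change at or below -50% at 5 µM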
* = called active by the depositor; ? = inconclusive; / = not tested or not shown; ! = a repeat was not active.

SMILES | HIF-2a inh | Peg3 prom inh | Shn3 3UTR inh | CF NFkB inh | TRPM1 prom inh | KKLEB tox
O=C(NC(CSCc1ccccc1)C(=O)N/N=C/c1ccc(O)cc1O)c1ccc([N+](=O)[O-])cc1 (configuration not stated) | 13.3 | 51.4* | 91.0* | 9.6 | 69.8* | 13.3
CN(C)c1ccc(Nc2nc(N)c([N+](=O)[O-])c(N3CCOCC3)n2)cc1 | -22.6 | 51.5* | 31.3 | 15.5 | -3.0 | -10.2
CCN(CC)CCCNc1nc2ccccc2c2[nH]c3ccc(OC)cc3c12 | 35.1 | 99.3* | 91.7* | 13.0 | 102.0* | -16.9
COc1cc(CNC(=O)Nc2nnc([C@@H]3C[C@H](O)[C@@H](CO)O3)s2)cc(OC)c1OC | 4.9 | 22.1 | 13.9 | 9.7 | / | -2.0
COCCN1C(=O)CCC1(C)C(=O)Nc1ccc2ccccc2c1 (configuration not stated) | 7.9 | 7.5 | -9.7 | -18.1 | / | 4.3
COC1=CC(=O)C=C(OC)C1=O | 6.3 | 102.3* | 97.3* | 24.1 | 53.9 | -9.2
Cn1cccc1-c1cc(C(=O)N/N=C/c2ccccc2Cl)[nH]n1 | -303.2 | -272.7 | -79.7 | -0.1 | -95.1 | -13.5
COc1ccc(CN2CCOCC2)cc1OC | 3.3 | 13.2 | 9.9 | -3.9 | -13.5 | 4.9
CN1CCN(c2cc3c(c4c2[nH]c2ccccc24)C(=O)CC(C)(C)C3)CC1 | -28.8 | 107.2* | -3.4 | 22.3 | 4.8 | -30.1
CN(Cc1ccccc1)c1nc(-c2ccc([N+](=O)[O-])cc2)nc2ccccc12 | -2.5 | 7.9 | 24.1 | 11.6 | 2.1 | -7.6
O=C(NCCOCc1ccccc1)C(c1ccccc1)c1ccccc1 | 17.1 | 17.3 | 14.6 | -6.1 | -2.3 | 17.3
C[C@H](CO)N1C[C@H](C)[C@@H](CN(C)CC2CCOCC2)Oc2cc(C#Cc3ccccc3F)ccc2S1(=O)=O | 6.2 | 23.8 | 23.0 | 24.6 | / | -4.7
O=c1cc(SCc2ccc(Cl)cc2Cl)nc[nH]1 | -18.3 | -7.0 | -15.1 | 11.7 | 1.4 | -1.9
COc1ccc(/C(C)=N/NC(=O)c2nnn(-c3nonc3N)c2CN(C)c2ccccc2)cc1 | 1.8 | 14.3 | -3.9 | 24.7 | -6.4 | -7.6
COCCCN(C(=O)c1ccc(N2CCCC2=O)cc1)c1c(N)n(Cc2ccccc2)c(=O)[nH]c1=O | 21.6 | -5.8 | -3.5 | -5.1 | 6.5 | 3.9
CCN(CC(=O)Nc1ccc(C)c(S(=O)(=O)N2CCOCC2)c1)Cc1ccccc1 | 3.3 | 8.0 | 19.7 | 7.0 | 2.3 | -29.5
N#CCCN(C(=O)COC(=O)C1=NNC(=O)CC1)c1ccccc1 | 12.4 | -3.6 | -9.5 | 26.6 | -9.9 | 1.1
O=C(NCc1ccccc1Cl)C1CCC(CNc2nc(=S)[nH]c3ccccc23)CC1 (configuration not stated) | 37.6 | 40.1 | 29.1 | 13.0 | 22.2 | -18.6
COc1cc2c(cc1[N+](=O)[O-])-c1ccc([N+](=O)[O-])cc1C2=NO | -38.1 | 52.0* | -24.7 | -186.9 | / | 14.3
CCN(CC)c1ccc2cc(NC(=O)CCC(=O)O)c(=O)oc2c1 | 84.3* | 43.9 | 61.2 | -10.4 | 92.4* | -5.3
C[C@@H](NC(=O)c1ncn2c1c(=O)[nH]c1ccc(Br)cc12)c1ccccc1 | 6.8 | 79.1* | 66.4 | -10.9 | / | 7.6
O=C(CSc1nnc(-c2cccc(Br)c2)o1)N1CCOCC1 | -79.7 | -77.3 | -2.9 | -28.7 | -35.4 | 13.0
Cc1noc(C(=O)Nc2cccc(Cl)c2)c1Cl | -188.1 | -112.7 | -58.7 | 4.9 | -56.3 | -5.9
Cc1c(C(=O)NCc2ccccc2C(F)(F)F)sc(=O)n1Cc1ccc2ccccc2c1 | 19.9 | 15.2 | -27.5 | -8.5 | / | -11.9
Cn1nc(-c2ccc(Cl)cc2)nc2c(=O)n(C)c(=O)nc1-2 | / | / | 117.7* | / | / | /
SMILES | HIF-2a inh | Peg3 prom inh | Shn3 3UTR inh | CF NFkB inh | TRPM1 prom inh | KKLEB tox
CCN1CCN(Cc2ccc(NC(=O)c3cc(NC(=O)N4CCNC4=O)cc(OC)c3)cc2C(F)(F)F)CC1 | -36.9 | 97.0*! | 13.0 | 33.5 | -4.4 | -17.7
CCOC(=O)c1c(C)[nH]c(C)c1C(=O)CSc1nc2ccccc2n1CC | 6.9 | 13.1 | -2.7 | 6.3 | 0.5 | -6.2
CCCCNc1c(-c2ccc(OC)c(Sc3ccc(OC)cc3)c2)nc2ccccn12 | -225.6 | 93.3* | ? | 21.4 | 10.8 | -6.5
Oc1c(Cl)cc(CN2CCOCC2)c2cccnc12 | -11.3 | 30.5 | 90.3* | 47.5 | 55.2 | -42.2
COC(=O)C1=C(C(=O)OC)[C@@H]2N(Cc3ccccc3)c3ccccc3[C@@]23C[C@@H](C(=O)OC)N(C(=O)c2cccs2)C3=N1 | -0.5 | 81.4* | 4.9 | 38.1 | 2.4 | -15.5
CCOc1cc(N2CCOCC2)c(OCC)cc1NC(=O)c1cc(-c2ccco2)nc2ccccc12 | -6.2 | 49.5 | 92.3* | 98.8* | 16.9 | -39.1
CCOC(=O)c1c(NC(=O)C(=O)N/N=C/c2ccccc2O)sc2c1CCCCC2 | -1.4 | 43.9 | 93.8* | -5.6 | ? | -3.8
C=CCn1c(C)cc(C2=NNC(=NC(C)(C)C)SC2)c1C | 48.5* | 42.7 | 10.6 | -4.1 | 79.2* | -9.8
Cc1oc(=O)c(NC(=O)c2ccc(Cl)cc2)cc1C(=O)c1ccccc1 | -34.9 | -12.6 | 94.4* | -7.1 | -4.4 | -2.3
CCC(C)Sc1ccc(-c2nc3cnccn3c2NC2CCCCC2)cc1 (configuration not stated) | -97.3 | 91.3* | 6.5 | 0.9 | -11.3 | -2.7
Cc1cc(NC(=O)CCS(=O)(=O)c2nc(-c3ccccc3)cc(C(F)(F)F)n2)no1 | 64.8* | 106.2* | 65.0 | 76.4* | 84.7* | -33.0
CC1(c2ccccc2)CC(C)(C)N2C(=O)/C(=C3\SC(=S)NC3=O)c3cccc1c32 (configuration not stated) | 8.8 | 36.8 | 31.3 | 61.1* | 12.0 | -24.6
Cc1c(Cl)cc(-n2cnnn2)cc1[N+](=O)[O-] | 12.6 | 11.0 | -2.3 | -22.8 | 2.3 | 2.7
Cc1cc(Br)ccc1SCC(=O)OCC(O)=C(C#N)c1nc2ccccc2[nH]1 | -3.3 | 66.5* | -13.3 | -8.2 | 16.6 | -14.0
CCS(=O)(=O)c1c([N+](=O)[O-])ncn1C | 13.3 | 59.6* | -15.4 | 15.9 | 8.5 | 11.6
CN1C(=O)C2(NC(=O)c3ccccc3N2C)c2ccccc21 (configuration not stated) | 8.9 | 7.8 | -5.2 | 4.3 | 4.3 | -0.5
